Structures are written as SMILES. A structure can be active in one record and inactive in another. Activity calls are given as the source filed them. Rule for the calls: active = hit-call score of the fitted dose curve at least 0.9, where 1 is the maximum; inactive = score below 0.9.

Read-out in the experiment: Plasminogen activator inhibitor-1 (PAI1), SERPINE1 (gene 5054)
As to the kind of experiment: BSK_KF3CT_PAI1: BioMAP Diversity Plus: KF3CT Assay for Plasminogen activator inhibitor-1 (PAI1) Biomarker Activity (AID 2284252). Conditions: primary human keratinocytes with fibroblasts. The protocol:
BSK_KF3CT is a cell-based, multiplexed-readout assay that uses keratinocytes and foreskin fibroblasts, a human skin primary cell co-culture, with measurements taken at 24 hours after chemical dosing in a 96-well plate.BSK_KF3CT_PAI1 is an assay component measured in the BSK_KF3CT assay. It measures PAI-1 antibody related to regulation of gene expression using ELISA technology.Data from the assay component BSK_KF3CT_PAI1 was analyzed at the endpoint, BSK_KF3CT_PAI1, in the positive analysis fitting direction relative to DMSO as the negative control and baseline of activity. Using a type of binding reporter, gain or loss-of-signal activity can be used to understand protein changes. To generalize the intended target to other relatable targets, this assay endpoint is annotated to the 'cytokine' intended target family, where the subfamily is 'plasmogen activator inhibitor'.
The levels of cell surface (or secreted, indicated by the prefix "s") biomarker endpoints were measured by ELISA. Overt cytotoxicity to cells in confluent adherent cultures (all systems other than the BT system) was assessed by measuring total protein levels using sulforhodamine B (SRB) staining in parallel cultures at the time of biomarker measurements, indicated as SRB endpoints. For proliferation assays for adherent cell types, individual cell types are cultured at sub-confluence and relative cell numbers quantified by SRB staining at time points optimized for each system (48 h: 3C and CASM3C systems; 72 h: BT and HDF3CGF systems; 96 h: SAg system). SRB was performed by staining cells with 0.1% SRB after fixation with 10% TCA and reading wells at 560 nm.Viability and proliferation of PBMC (T cells) was quantified by Alamar Blue reduction for the SAg and BT systems. For PBMC viability (referred to as PBMC Cytotoxicity within the assay endpoint names), cells were plated (75,000/well in a 96-well plate) and then chemical samples added for 1 h before addition of activators, SEB and TSST-1 (20 ng/mL final concentration each). Cells were incubated for 90 h. Then, Alamar Blue (20 uL/well) (Invitrogen, Cat DAL1100) was added for 6 h, and the plates were read with a fluorescence microplate reader at 546/580 nm (excitation/emission). For PBMC proliferation, cells were plated and activated as above but incubated for only 16 h prior to addition of Alamar Blue. Plates were read after 6 h.
With `CC[Si](OC(C)=O)(OC(C)=O)OC(C)=O`, the outcome was inactive.

As for `CC(=O)[C@H]1CC[C@H]2[C@@H]3CC=C4C[C@@H](O)CC[C@]4(C)[C@H]3CC[C@]12C`, the AC50 – broadly, the concentration at which the activity in the assay is half-maximal – is 3.88 µM (active) and the outcome was inactive.

Consider `NCCNCCN`, for which the result was inactive.

For `Nc1cc([N+](=O)[O-])ccc1O`, the outcome was inactive.

With `OC[C@H]1O[C@H](O[C@]2(CCl)O[C@H](CCl)[C@@H](O)[C@@H]2O)[C@H](O)[C@@H](O)[C@H]1Cl`, the result was inactive.

As to `COc1cc(C=O)ccc1OC(=O)C(C)C`, the result was inactive.

In the case of `CCC(=O)OCc1ccccc1`, the outcome was inactive.

Take `C[C@H]1C[C@@H]2[C@H]([C@@H](O)C[C@@]3(C)[C@H]2CC[C@]3(O)C(=O)CO)[C@@]2(C)C=CC(=O)C=C12`: the result was inactive.

On to `CC(=O)OCCC(C)CC(C)(C)C` (stereo not drawn), for which the result was inactive.

On to `C=CCOC(=O)CCC1CCCCC1`, for which the result was inactive.

As for `Cc1cc(C2(c3cc(C)c(O)cc3C)OS(=O)(=O)c3ccccc32)c(C)cc1O`, the outcome was inactive.

For `OC1OC[C@@H](O)[C@H](O)[C@H]1O` (stereo partly drawn), the result was inactive.

The values above are taken from PubChem BioAssay (EPA / NIEHS).
